Experimental data published in the supplement of paper PMC6555819.

Assays:
Experiment in all cases: PBM binding z-score (relative to random genomic background probes); higher = stronger binding; sequences stand for … in GC…GCGATTGACAGCGTAGAATGAAGG
[1] = system: RARb homodimer (NR concentration 270 nM)
Summary of the method: (§1)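 Random background probes are the reference for binding z-scores. These scores derive from regression-normalized fluorescence on custom Agilent 4×180K protein-binding microarrays incubated 1 h with ligand-free nuclear receptor dimers. Binding was detected with antibodies against each partner (one per run).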

[2] = system: RARg:RXRa (NR concentration 270 nM, RXRa partner concentration 90 nM)
Summary of the method: as §1

[3] = system: RARg homodimer (NR concentration 270 nM)
Summary of the method: as §1

[4] = system: RXRa DBDmut IVT, anti-RXR (DBD mutation: RXRa K156A/R161A, NR concentration 90 nM)
Summary of the method: as §1

[5] = system: RXRa homodimer (NR concentration 180 nM)
Summary of the method: as §1

[6] = system: THRa:RXRa (NR concentration 90 nM, RXRa partner concentration 90 nM)
Summary of the method: as §1

[7] = system: THRa homodimer (NR concentration 90 nM)
Summary of the method: as §1

[8] = system: VDR homodimer (NR concentration 270 nM)
Summary of the method: as §1

Sequence	PBM binding z-score [1]	PBM binding z-score [2]	PBM binding z-score [3]	PBM binding z-score [4]	PBM binding z-score [5]	PBM binding z-score [6]	PBM binding z-score [7]	PBM binding z-score [8]
CCGACTGGGGCAACGTTACCATAACGCACAGCCA	-0.0419	0.137	0.521	-0.207	-0.126	-0.262	-0.261	-0.403
CGAACTAGGTCATTGACACGACAGTGAATAGTAA	2.5	3.57	4.22	2.37	2.52	2.53	0.751	1.15
ACTAGCAGGCCAAGGGTCCCTCAAGATTAGTCCG	0.0685	-0.0773	-0.0696	-0.495	-0.0168	-0.255	-0.726	-0.484
CCAGACAGGTGAGCAGGTAACTCAGCCTCGATTA	0.399	0.113	0.308	-0.0126	-0.115	0.218	0.165	-0.319
ATCGCAAGGTCGAAGGTGAGTATACCCACCCGAA	1.17	2.67	2.23	0.978	2.93	2.12	-0.0109	0.489
CGAAGTAGGTCATTGACAGGACAGTGAATAGTAA	2.74	4.83	4.36	2.27	2.94	2.64	0.373	1.07
CAAACTAGGTCACCGGAAGGTCAAACTCCGCATG	5.43	8.28	7.24	2.46	6.33	4.6	3.44	4.04
TAGCCTAGGTCATTCAGGGGCCAATATAGAAAGC	3.51	6.6	4.84	2.06	3.15	3.85	0.878	2.13
TCTCGGAGGACACGAAGGTAAGAGCTTTCCAGAG	0.164	0.396	1.27	0.371	-0.0884	1.18	0.0809	-0.641
GTACCCAGGTGAATAGGTCGTTGATGAGTAGGCG	1.16	1.5	0.814	-0.431	1.18	1.31	0.537	0.0528
ACTTACGGGTCAACGAGGTTATAGAACGCGTATA	3.89	5.69	5.34	2.56	6.54	4.21	1.21	3.53
CTCGAAAGGTCGTGCTGAGGTGAGTATACCAAAC	3.29	5.56	4.04	1.92	4.81	4.6	1.38	1.06
CCTATTGGGCCAAAAAGGTCATTGATGCCGATAA	4.34	4.44	4.07	0.773	4.53	3.25	0.389	2.18
GCATATAGGTAATACAAGGTGATAGTCCGATTGT	-0.0222	0.537	0.59	0.172	0.526	3.48	0.413	-0.123
CATACAGGGTCAGCGAGGCCAGAGTAGGGACGGC	3.42	4.59	4.23	1.89	4.45	3.58	1.01	2.49
CTCGTAAGGTCGGTTGAGGTGAGTATACGGATAA	1.99	1.89	2.09	1.26	1.44	5.11	2.39	0.937
AGAATGAGGTTACCAAAGATCACGGAAACGCTTG	1.02	2.24	1.89	1.17	2.95	3.03	0.696	0.151
GCTAGCTGGCCATTTGGGTCACTCAATGACGGGC	1.49	0.332	0.89	-0.667	0.339	1.22	0.32	-0.66
GATACAGGGTCAGTTAGAGGCCAGAGTATGGAAA	3.21	5.99	4.52	1.88	3.67	2.73	0.565	1.51

Sequence	PBM binding z-score [1]	PBM binding z-score [2]	PBM binding z-score [3]	PBM binding z-score [4]	PBM binding z-score [5]	PBM binding z-score [6]	PBM binding z-score [7]	PBM binding z-score [8]
CAAACTAGGTCACGAAACGTCAAAGTCGAATGAC	3.21	4.59	5.27	1.07	3.8	3.28	1.52	0.534
CGTCCAAGGGCAAAGGTCAGTGAAGAGATGACGG	4.71	6.32	5.49	1.64	6.15	3.45	0.298	1.34
ATCGAAAGGTCGAGGTGTGTATAGAGAAAGGGAA	2.82	4.23	4.18	0.84	4.06	2.05	0.277	0.444
CGCCAAAGTTCAAGGTAACGTAACAGAAAGCAGC	4.05	5.2	5.94	4.68	4.57	2.96	1.28	3.03
TCGAGTAGGTTAGTGGCATTCAGAATGGCGTCGA	-0.183	-0.478	-0.516	0.0324	-0.235	-0.441	-0.559	-0.54
CCTAGTTGGTCAGGCGGTCACACACCGGATATGA	2.12	1.41	1.67	-0.336	0.344	0.232	0.129	0.3
TCATATAGGTAATACAGGTGTAAGTCGGCATCTA	-0.213	0.547	0.355	1.67	1.03	0.384	0.316	0.283
CCGACTGGGGTAAAGGTTACCATACTCAGTACGA	1.83	2.51	1.44	0.246	3.27	2.05	-0.0216	0.207
CCTTACGGGTCACTGACAGGTTATAGCCTTTGGA	3.15	5.69	4.21	2	4.83	2.9	0.294	1.14
CATACAGGGTCAGCTAGGCCAGTGTAGGGACGGC	3.34	4.2	4.67	1.57	3.89	3.07	0.856	1.07
TAGCCTAGGTCATTGGGCCAGTATTGTACGCATC	2.89	3.78	4.05	1.46	2.62	2.88	0.793	1.03
ATCTCTAGGTAACCAAGTTCCGTGAATGCCGAAC	-0.23	0.14	0.215	0.0901	0.217	0.694	0.462	-0.111
TCTCGGAGGACACTAAGGTCAGAGCTTTCCAGAG	3.82	3.4	3.84	1.33	2.26	3.71	3.11	2.73
CCTGCTAGGTCATTGGTCAGCTAAAGCAGCTCGC	3.25	3.88	4.43	3.02	2.61	2.79	1.24	1.27
GGAACGAGGGCAAAGTTGATATCATCTGTCGACG	1.26	2.14	1.97	2.81	1.96	1.32	0.0109	1.29
TCATATAGGTAAACTGGTGAAAGTCCGTAAGTTA	0.366	0.0786	-0.0648	1.19	0.361	0.34	0.281	0.358
AATACAGGCTCACTAGGCCAGAGTAGGTACGAAT	-0.345	-0.402	-0.0557	-0.214	-0.169	-0.688	-0.397	-0.126
CCTTACGGGTCACTACAGGTTATAGCATCGGAGT	3.27	4.6	4.47	1.7	4.64	4.19	-0.0959	1.31
CCAGACAGGTGAGAAGGTAACTAAGCCTCGATTA	0.66	0.524	0.586	-0.275	0.277	0.221	-0.101	-0.0907

Sequence	PBM binding z-score [1]	PBM binding z-score [2]	PBM binding z-score [3]	PBM binding z-score [4]	PBM binding z-score [5]	PBM binding z-score [6]	PBM binding z-score [7]	PBM binding z-score [8]
GCATATAGGTAATACAAGGAGAAAGTCCGATTGT	-0.449	0.152	0.156	0.562	-0.0159	1.9	-0.606	-0.234
CGTCCAAGGTCAATGTCAGTGAAAGAGACTCGAA	3.64	5.4	5.96	3.62	4.79	3.57	1.84	2.02
GCTCGTTGGTCAGTAAAAGGTCACACACCGGTCG	5.31	5.69	5.36	0.666	5.85	3.91	2.35	2.44
CAAACTAGGTCAAAGGTCGAAGTCGAGCCAACCA	3.9	7.26	5.75	2.51	8.7	4.01	0.604	1.73
CATACAGGGTCAGCTAGGCTAGAGTAGGGACGGC	3.04	4.09	4.3	1.33	3.94	2.84	1.02	1.04
CGAACTAGGTCAGAACAGGAAAGTGAAGGATGAT	1.61	2.35	2.9	0.506	1.07	1.29	0.124	-0.115
TTACCAAGGTGGAGGTCGTTGATCCCTCTGTAGA	1.15	0.155	-0.0331	0.0989	1.41	1.4	0.145	1.32
CCAATTAGTTGACCATAAGGGCAACCGAAGCTCG	2.16	1.22	1.02	0.647	0.634	1.98	1.5	0.962
GCGACTGGGGCATCAGCATGTTACCATAACTTAA	0.222	0.263	0.143	0.363	0.217	0.125	-0.404	-0.64
CCTAGCAGGCCAGGGTCCCTCAAGCATTTCGCTT	-0.427	-0.683	-0.827	-1.15	-0.657	-0.281	-0.649	-0.542
CGAACGGGGGCATGAGTTGATAGCAAATGCCGAT	1.89	3.42	3.74	3.24	2.51	3.04	1.25	3.69
CTACCAAGGTGAACCAGGTCGTTGATTACTATTC	1.75	1.44	1.26	0.903	1.76	3.09	1.85	1.28
TCGAGTAGCTTAGTCGGGGCATTCAGCCAACATA	-0.405	-0.536	-1.05	-0.135	-0.559	-0.289	-0.688	-0.534
ATCTCGAGGTAAAGTTCAGTGAAAGATCGATAGA	2.23	2.68	2.72	0.929	1.7	1.71	-0.0248	1.71
TTACCAGGGTGAAGGTCGTTGATCCCTCTGTAGA	1.74	1.16	0.774	-0.374	2.14	1.84	0.461	0.856
GCATATAGGCAATACAAGGTGAAAGTCCGATTGT	0.688	0.477	0.305	0.168	0.621	3.17	0.6	-0.0976
CAAACTAGGTCACGAAAGGTCAAAGACGAATGAC	5.96	7.75	8.37	2.55	8.19	5.15	2.72	3.52
GTTTACGGGTCAAAGGTTATAGCATGAATAGAAT	3.41	6.91	5.26	2.06	9.23	3.94	0.0413	1.99
TCTTGTAGATCAGCAGGTTAATAAAGCTGGCCAA	-0.292	-0.0895	-0.342	0.531	0.393	0.0327	-0.292	-0.451
